RAM inhibit: yeast RAM network inhibition | S. cerevisiae dse1pr::URA3 reporter, 5-FOA growth OD615, 2 d; analog-sensitive cbk1-as2 kinase mutant strain | inhibition, % at 50 µM | actives 1.8% (n = 190,000);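 active means inhibition above a set limit, 3 SD over mean compound inhibition, cut at about 8.4% in these data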;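 further: 0% = DMSO-only wells with no growth and 100% = 10 µM 1-NA-PP1 full growth; inhibition rescues growth on 5-FOA so higher OD means more RAM inhibition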
WT yeast gro inh: growth inhibition of WT yeast, mitochondrial fusion screen | mitochondrial fusion phenotypic screen, WT strain | inhibition, % at 10 µM | actives 2.1% (n = 190,000); in the data active means inhibition above about 58%; tested in S. cerevisiae
CHOP inh: CHOP inhibition in unfolded protein response | inhibition, % at 10 µM | actives 3.8% (n = 220,000) | CHO-K1 CHOP-promoter luciferase, tunicamycin-induced, 15-18 h;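 active means compounds that reduced the stress-induced luciferase reporter signal by more than about 70% of percent inhibition, limit read from the data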;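 further: 0% = tunicamycin plus vehicle and 100% = wells without tunicamycin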
Lmaj promast: reduces viability of Leishmania major promastigotes | resazurin fluorescence viability | inhibition, % at 10 µM | actives 9% (n = 200,000) | AID 1063; in the data active means inhibition above about 50%;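 further: promastigotes grown with compound for 44 hours at 28 °C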
The depositor's hits bear a star; / = not tested or not shown. Hits are enriched below; roughly 13% of the tested compounds scored in any of these assays.

SMILES | RAM inhibit | WT yeast gro inh | CHOP inh | Lmaj promast
COc1ccc(NC(=O)CN2CCc3ccccc3C2)cc1S(=O)(=O)N1CCOCC1 | 0 | 15 | 53 | 70*
Clc1nc(-c2cccnc2)nc2scc(-c3ccccc3)c12 | -1 | 77* | 39 | 22
C=CCNCCCOc1ccc(Cl)cc1Br | 1 | 6 | 16 | 78*
O=C(CSCc1nc2ccccc2[nH]1)Nc1ccc(Oc2ccccc2)cc1 | 1 | 21 | 41 | 64*
CC1=C(C)C(=O)NC(Nc2nc(C)c3cc(C)cc(C)c3n2)N1 (stereo not given) | / | / | / | 100*
Fc1ccc(C2=CC(c3ccc(Br)o3)n3ncnc3N2)cc1 (stereo not given) | 1 | -6 | 11 | -2
Cc1ccc2ncnc(Nc3ccc(C)c(C)c3)c2c1 | 1 | 37 | 17 | 73*
Cc1ccc(Nc2c(N)c(=O)oc3ccccc23)cc1 | 5 | -14 | 43 | 73*
CCOc1cc(CNc2nn[nH]n2)ccc1OCC(=O)NC(C)(C)C | 0 | -9 | -5 | -6
O=c1nc2ccccc2c2n1CC(CN1CCN(C(c3ccccc3)c3ccccc3)CC1)N2 (stereo not given) | 1 | 36 | 5 | 66*
COc1cccc(N=Nc2c(N)[nH]n3c(=O)c4c(nc23)CCCC4)c1 | 1 | -10 | -62 | 74*
CCNC(=O)Nc1nc2ccccc2s1 | 3 | -1 | 10 | 6
CC(C)CNC(=O)C1CC(=O)OC12CCCCC2 (stereo not given) | 0 | 8 | 8 | -4
Cc1oc2nc(SCC(=O)N3CCCCC3)nc(N)c2c1C | 1 | -2 | -5 | 2
Cc1ccc([N+](=O)[O-])c(OCCCN2CCCCCC2)c1 | 1 | 9 | 15 | 98*
Cc1onc(-c2ccccc2Cl)c1C(=O)N1CCc2ccccc2C1 | -1 | 4 | 3 | 96*
CCOc1ccc(NC(=O)CNC(=O)c2ccc([N+](=O)[O-])cc2)cc1 | 0 | -9 | 11 | 8
Cc1c2ccccc2nc2c(F)c(NCCO)c(F)c(F)c12 | 3 | 2 | -35 | 46
Cc1ccc(NC(=O)CSc2nnc(C3CC3)n2N)cc1S(=O)(=O)N1CCOCC1 | 0 | 12 | -4 | 6
CCOC(=O)C1=C(CC)Nc2ccccc2N=C1NC(=O)Nc1ccc(Cl)c(Cl)c1 | 2 | 7 | 53 | 97*
COc1ccc(/C=C2/SC(=O)N(NS(=O)(=O)c3ccccc3)C2=S)cc1OC | 5 | 34 | -14 | -9
N#CC1=C(N)OC2=C(CC/C2=C\c2ccccc2Cl)C1c1ccccc1Cl (stereo not given) | 5 | -12 | -76 | 73*
COc1ccc(/C=N/NC(=O)CC(=O)NC2CCCCC2)cc1 | 0 | 5 | 15 | 4
O=C(CSc1ncccc1C(=O)O)NC12CC3CC(CC(C3)C1)C2 | 2 | -11 | -6 | -5
CSc1ccc(C(=S)N2CCN(C)CC2)cc1 | 2 | -10 | 11 | 94*
SMILES | RAM inhibit | WT yeast gro inh | CHOP inh | Lmaj promast
O=S(=O)(Nc1ccc(N=Nc2ccccc2)cc1)c1ccccc1 | 2 | -4 | 95* | -5
CC(C)c1nc2oc3c(N(C)CCO)ncnc3c2c2c1CCC2 | / | / | 9 | /
O=[N+]([O-])c1ccc(/C=N/N/C(=N/c2ccccn2)c2ccccn2)cc1 | 2 | -3 | 16 | 0
COc1ccccc1Nc1cc(C(=O)N2CCc3ccccc3C2)c2ccccc2n1 | 2 | 55 | 25 | 15
CC(C)C(NC(=O)c1ccc(F)cc1)C(=O)OCC(=O)N1CC(=O)Nc2ccccc21 (stereo not given) | 0 | 2 | 4 | 68*
CCOc1cc(-c2nc(-c3ccccc3)c(-c3cc([N+](=O)[O-])ccc3C)[nH]2)ccc1O | 0 | 1 | 44 | 35
CCOC(=O)Cn1cc(/C=N/NC(=O)c2cc3ccccc3o2)c2ccccc21 | / | / | -21 | /
O=C(NCCCN1CCOCC1)c1cc(-c2ccccc2)on1 | 0 | -3 | 12 | 12
O=C(Nc1ccc(N2CCOCC2)c(Cl)c1)c1c(F)c(F)c(F)c(F)c1F | 1 | 19 | -1 | 15
COc1ccc(Cl)cc1C(=O)Nc1ccc2c(c1)OCO2 | 5 | / | 3 | 6
Cc1ccc(O)c(N=NC2=C(O)CC(C)(C)CC2=O)c1 | 0 | -5 | 54 | 99*
Cc1cc(CC(C)C)n(-c2nc3ccccc3c(=O)n2OCC(=O)N(C)C)n1 | 0 | -4 | -7 | -2
Nc1nc(N2CCN(C(c3ccccc3)c3ccccc3)CC2)n[nH]1 | 3 | 6 | 4 | -5
CCOc1ccccc1NC(=O)Nc1ccon1 | / | / | 16 | /
O=C(NC1CCCCC1)C(c1ccc(F)cc1)N(CCN1CCOCC1)C(=O)c1ccc(-c2ccccc2)[nH]1 (stereo not given) | 0 | 0 | 73* | 12
COC(=O)c1ccc(/C=N/OCC(=O)NC2CCCC(C)C2C)cc1 (stereo not given) | 5 | 23 | 53 | 6
FC(F)Oc1ccc(-c2c[n+]3c(n2-c2ccccc2)CCCCC3)cc1 | / | / | 0 | /
Cc1ccc(C(C(=O)NCC2CCCO2)N(Cc2ccccc2)C(=O)c2ccc(-c3ccccc3)[nH]2)o1 (stereo not given) | 10* | 69* | -2 | 53*
Fc1cccc(Cc2noc(CN3CCCCC3CCc3ccccn3)n2)c1 (stereo not given) | -1 | 10 | -15 | 12
Cc1oc(C(C)(C)C)cc1C(=O)Nc1cccc(/C=C/C(=O)O)c1 | 8.4* | -2 | 1 | -4
CCOc1ccc(NCc2nnc(SCC(=O)Nc3nc(-c4ccccc4)cs3)n2-c2ccccc2)cc1 | 4 | 6 | 47 | 95*
Cc1ccc(-n2c(C)cc(C(=O)CN3CCOCC3)c2C)cc1C | 1 | -11 | 3 | 57*
COc1ccc(CN2CCNC(=O)C2CC(=O)NC2Cc3ccccc3C2)c(OC)c1 (stereo not given) | 0 | -16 | 1 | -6
O=C(NN1C(=O)c2ccccc2NC1c1ccc([N+](=O)[O-])o1)c1ccc(Br)cc1 (stereo not given) | -1 | -1 | -17 | 95*
Cc1ccccc1N=Nc1ccc(O)c2ncccc12 | 0 | 24 | 106* | 100*
OC(CN1CCN(c2ccccc2)CC1)Cn1c2ccccc2c2ccccc21 (stereo not given) | 0 | 10 | 80* | 9
O=C1c2[nH]nc(-c3ccccc3O)c2C(c2ccccc2F)N1Cc1ccco1 (stereo not given) | 4 | 6 | 44 | 100*
CCOC(=O)N1CCN(CCC(=O)Nc2ccc(Br)cc2)CC1 | 1 | -15 | 16 | 4
CCNC(=O)C1CC(=O)N(Cc2ccc3c(c2)OCO3)C(=Nc2ccc(F)cc2)S1 (stereo not given) | 4 | -2 | 44 | -2
